Laboratory results taken from PubChem BioAssay (Tox21).
Several values for one entry are separate records, joined by “and”; a condition that tells them apart may be missing. Equal entries are not always repeated. Inconclusive results are not listed. Entries that show only a call come without a potency. A structure can be active in one record and inactive in another. Activity calls are given as the source filed them. Unless noted, calls follow the shape of the dose curve; as a rule, active = well fitted curve in the direction sought with a large enough effect in the repeat runs; inconclusive = weak or mixed curves; inactive = no such curve, though single readings can be large; an effect the other way counts as inactive or inconclusive.

How the values were obtained:
[1] = qHTS assay to identify small molecule agonists of the RXR signaling pathway - cell viability counter screen (AID 1159529); also: nearly all actives have a fitted effect of over 50% in size; also: potency is read from the fitted curve at half-maximal effect
Procedure, shortened: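 In this parallel viability measure, GeneBLAzer RXR-alpha HEK 293T cells (2% charcoal-stripped FBS) were given a 5 hr preincubation, treated with compounds 16 hr at 37 C, and read by CellTiter-Glo luminescence.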

[2] = qHTS assay to identify small molecule antagonists of the retinoid acid receptor (RAR) signaling pathway - cell viability counter screen (AID 1159551); also: nearly all actives have a fitted effect of over 35% in size; also: potency is read from the fitted curve at half-maximal effect
Procedure, shortened: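 Viability of C3RL4 cells is quantified from ATP by luminescence after 6 h treatment at 37 C with compounds and 1 uM retinol.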

[3] = qHTS assay to identify small molecule antagonists of the retinoic acid receptor (RAR) signaling pathway (AID 1159552; also: nearly all actives have a fitted effect of over 50% in size; also: potency is read from the fitted curve at half-maximal effect)
Procedure, shortened: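 C3RL4 RARE-luc cells, overnight plating; retinol 1 uM final added right after compound; 6 hr 37 C; luciferase read at 30 min RT.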

[4] = qHTS assay to identify small molecule agonists of the retinoic acid receptor (RAR) signaling pathway (AID 1159553); also: potency is read from the fitted curve at half-maximal effect
Procedure, shortened: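 Compounds dissolved in DMSO were pinned onto C3RL4 cells seeded the previous day, and plates were held 6 hr at 37 C. RARE-driven luciferase output was then read by luminescence.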

[5] = qHTS assay to identify small molecule antagonists of the estrogen related receptor (ERR) signaling pathway (AID 1224819;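 also: luminescence from an ERR-driven luciferase reporter measured with One-Glo reagent; series mostly up to about 46 µM; nearly all actives have a fitted effect of over 50% in size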)
Procedure, shortened: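 ERR reporter cells were plated at 2,000 cells/well and left 6 h at 37 C/5% CO2 before pin-tool transfer of compounds in DMSO. After 18 h at 37 C, One-Glo was added and luminescence was read 30 min later at room temperature.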

[6] = qHTS assay to identify small molecule agonists of the estrogen related receptor (ERR) signaling pathway (AID 1224820)
Procedure, shortened: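 Luminescence readout (One-Glo, 30 min RT) from NTP-supplied ERR cell line exposed to compounds for 18 h at 37 C. Cells seeded 2,000 per well and pre-incubated 6 h before pin-tool compound transfer.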

[7] = system: estrogen-related receptor alpha (ERRalpha) with PGC-1alpha coactivator, human; assay: qHTS assay to identify small molecule antagonists of the estrogen related receptor signaling pathway with the pleiotropic PPARgamma coactivator (PGC) (AID 1224821; calls by dose curve;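 also: series mostly up to about 46 µM; lower luminescence signal means antagonism of PGC/ERR signalling; nearly all actives have a fitted effect of over 50% in size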)
Procedure, shortened: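 PGC/ERR reporter cells; 6 h pre-incubation 37 C/5% CO2; pin-tool compound in DMSO, 18 h 37 C; One-Glo added, 30 min RT; luminescence read. qHTS antagonist mode.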

[8] = qHTS assay to identify small molecule antagonists of the estrogen related receptor signaling pathway with the pleiotropic PPARgamma coactivator (PGC) cell viability counter screen (AID 1224822;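 also: series mostly up to about 46 µM; viability read after 17.5 h compound exposure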)
Procedure, shortened: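 Viable cell signal (CellTiter-Fluor, 30 min, 37 C/5% CO2) was measured in PGC/ERR cells after a 17.5 h compound incubation.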

[9] = qHTS assay to identify small molecule agonists of the estrogen related receptor signaling pathway with the pleiotropic PPARgamma coactivator (PGC) (AID 1224823)
Procedure, shortened: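 Luminescence readout (One-Glo, 30 min RT) from PGC/ERR cell line treated 18 h at 37 C with pin-tool-delivered DMSO compound solutions; cells plated 6 h before dosing. Quantitative HTS format.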

[10] = qHTS assay to identify small molecule antagonists of the estrogen related receptor (ERR) signaling pathway from Tox21 library - cell viability counter screen (AID 1224834); also: nearly all actives have a fitted effect of over 30% in size; also: potency is read from the fitted curve at half-maximal effect
Procedure, shortened: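 In this quantitative HTS format, ERR cells receive compounds in DMSO and are incubated for 17.5 h at 37 C. Live-cell protease activity is then detected with CellTiter-Fluor.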

SMILES	Potency [1]	Potency [2]	Potency [3]	Potency [4]	Potency [5]	outcome [6]	Potency [7]	Potency [8]	outcome [9]	Potency [10]
CCC[C@H](N[C@@H](C)C(=O)N1[C@H](C(=O)O)C[C@@H]2CCCC[C@@H]21)C(=O)OCC	inactive	inactive	inactive	inactive	–	–	–	–	–	–
CN(C)c1ccc(C(=C2C=CC(=[N+](C)C)C=C2)c2ccccc2)cc1	3.47 µM (active) and 2.39 µM (active) and 4.25 µM (active)	10.6 µM (active) [middle of 4 runs]	–	–	–	–	–	–	–	–
COc1ccc(COC(C)=O)cc1	inactive	inactive	inactive	inactive	–	–	–	–	–	–
O=C1CC2(CCCC2)CC(=O)N1CCCCN1CCN(c2ncccn2)CC1	inactive	inactive	inactive	inactive	inactive	inactive	inactive	inactive	inactive	inactive
CC1=CC(=O)c2ccccc2C1=O	24.5 µM (active) and 21.3 µM (active)	27.3 µM (active)	30.6 µM (active)	inactive	–	–	–	–	–	–
O=C(O)c1cccc(C(=O)O)c1	inactive	inactive	inactive	inactive	–	–	–	–	–	–
C1COC(NC(C2CC2)C2CC2)=N1	inactive	inactive	inactive	inactive	inactive	–	inactive	inactive	inactive	inactive
Nc1ccc(O)cc1	inactive	inactive	inactive	20.1 µM (active)	–	–	–	–	–	31.8 µM (active) and inactive
C=CS(=O)(=O)O	inactive	inactive	inactive	inactive	–	–	–	–	–	inactive
CCN(CC)CCOc1ccc(/C(=C(\Cl)c2ccccc2)c2ccccc2)cc1	15.8 µM (active) and 10.7 µM (active)	49.6 µM (active)	24.8 µM (active)	–	–	–	–	–	–	55.6 µM (active) and 26.6 µM (active)
CCC(CO)(CO)COCC(CC)(CO)CO	inactive	inactive	inactive	inactive	–	–	–	–	–	inactive
CNCCC(Oc1ccc(C(F)(F)F)cc1)c1ccccc1 (stereo not given)	27.2 µM (active) and 23.9 µM (active)	inactive	53.8 µM (active)	–	–	–	–	–	–	60.3 µM (active)
CCCCN(CCO)CCCC	inactive	inactive	inactive	inactive	–	–	–	–	–	inactive
C#CC(C)(CC)OC(=O)c1ccccc1C(=O)O (stereo not given)	inactive	inactive	inactive	inactive	–	–	–	–	–	inactive
CC[C@@H](N)CO	inactive	inactive	inactive	inactive	–	–	–	–	–	inactive
Cc1cccc(O)c1C	inactive	inactive	inactive	inactive	–	–	–	–	–	inactive
CC(C)(C)c1ccccc1	inactive	inactive	inactive	inactive	–	–	–	–	–	inactive
CC1=C(C=O)C(C)(C)CC=C1	inactive	inactive	inactive	inactive	–	–	–	–	–	inactive
Cc1occc(=O)c1OC(=O)C(C)C	inactive	inactive	inactive	inactive	–	–	–	–	–	inactive
OCCOCCN1CCN(C(c2ccccc2)c2ccc(Cl)cc2)CC1 (stereo not given)	21.6 µM (active)	inactive	60.3 µM (active) and inactive	inactive	–	–	–	–	–	30.2 µM (active)
O=C(O)c1cc(Cl)cc(Cl)c1	inactive	inactive	inactive	inactive	–	–	–	–	–	inactive
O=C(O)c1cn(-c2ccc(F)cc2)c2cc(N3CCNCC3)c(F)cc2c1=O	inactive	inactive	inactive	inactive	–	–	–	–	–	inactive
Oc1c(Cl)cc(Cl)cc1Sc1cc(Cl)cc(Cl)c1O	49.1 µM (active)	inactive	30.7 µM (active) and 27.8 µM (active) and 27.3 µM (active)	inactive	–	–	–	–	–	21.7 µM (active) and 24.3 µM (active)
CCN(CC)c1ccc2c(C)cc(=O)oc2c1	inactive	inactive	inactive	inactive	–	–	–	–	–	inactive
Nc1nc2ccccc2[nH]1	inactive	inactive	inactive	inactive	–	–	–	–	–	inactive
O=C(O[C@@H]1Cc2c(O)cc(O)cc2O[C@@H]1c1cc(O)c(O)c(O)c1)c1cc(O)c(O)c(O)c1	inactive	inactive	inactive	inactive	–	–	–	–	–	48.7 µM (active) and 52.5 µM (active)
CCCCC/C=C/CC1CC(=O)OC1=O (stereo not given)	inactive	inactive	inactive	inactive	–	–	–	–	–	inactive
COC(=O)/C=C/c1ccccc1	inactive	inactive	inactive	inactive	–	–	–	–	–	inactive
